Source: ChEMBL document CHEMBL2218924, “A broad activity screen in support of a chemogenomic map for kinase signalling research and drug discovery” (Biochem J, 2013)

Key:
[1] = target: T1, Ephrin type-A receptor 3 (Homo sapiens) (UniProt P29320); details: at 10 µM
T1 sequence (whole entry): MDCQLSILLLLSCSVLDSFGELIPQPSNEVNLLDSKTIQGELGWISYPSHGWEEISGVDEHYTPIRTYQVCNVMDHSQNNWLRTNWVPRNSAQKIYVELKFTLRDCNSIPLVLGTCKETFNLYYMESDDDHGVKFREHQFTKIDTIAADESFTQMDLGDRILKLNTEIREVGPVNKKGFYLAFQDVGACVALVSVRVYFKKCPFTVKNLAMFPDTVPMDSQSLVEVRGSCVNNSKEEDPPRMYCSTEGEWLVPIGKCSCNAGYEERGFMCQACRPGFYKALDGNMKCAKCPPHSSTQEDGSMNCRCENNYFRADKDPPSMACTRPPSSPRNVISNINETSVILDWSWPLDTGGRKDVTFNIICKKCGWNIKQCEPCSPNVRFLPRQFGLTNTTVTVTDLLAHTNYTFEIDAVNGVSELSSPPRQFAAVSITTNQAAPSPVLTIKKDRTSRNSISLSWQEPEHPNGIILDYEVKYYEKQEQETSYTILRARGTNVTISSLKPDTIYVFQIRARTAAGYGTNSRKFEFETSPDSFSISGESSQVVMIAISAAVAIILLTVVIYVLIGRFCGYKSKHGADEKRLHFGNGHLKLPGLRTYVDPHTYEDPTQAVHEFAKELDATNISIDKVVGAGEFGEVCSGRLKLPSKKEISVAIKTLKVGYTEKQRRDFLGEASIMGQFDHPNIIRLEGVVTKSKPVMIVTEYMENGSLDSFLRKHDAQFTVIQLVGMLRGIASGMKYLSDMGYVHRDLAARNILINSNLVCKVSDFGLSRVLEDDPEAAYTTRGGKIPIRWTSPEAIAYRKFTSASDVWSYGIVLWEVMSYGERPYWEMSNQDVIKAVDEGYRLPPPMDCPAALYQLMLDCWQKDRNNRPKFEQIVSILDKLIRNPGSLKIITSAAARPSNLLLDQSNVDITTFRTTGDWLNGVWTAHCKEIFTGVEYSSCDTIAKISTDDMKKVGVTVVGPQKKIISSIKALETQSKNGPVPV

[2] = target: Ephrin type-A receptor 4 (Homo sapiens) (UniProt P54764); details: at 1 µM
[3] = target: Ephrin type-A receptor 4 (Homo sapiens) (UniProt P54764); details: at 10 µM
[4] = target: Ephrin type-A receptor 5 (Homo sapiens) (UniProt P54756); details: at 1 µM
[5] = target: Ephrin type-A receptor 5 (Homo sapiens) (UniProt P54756); details: at 10 µM
[6] = target: Ephrin type-A receptor 7 (Homo sapiens) (UniProt Q15375); details: at 1 µM
[7] = target: Ephrin type-A receptor 7 (Homo sapiens) (UniProt Q15375); details: at 10 µM
[8] = target: T2, Ephrin type-A receptor 8 (Homo sapiens) (UniProt P29322); details: at 1 µM
T2 sequence (whole entry): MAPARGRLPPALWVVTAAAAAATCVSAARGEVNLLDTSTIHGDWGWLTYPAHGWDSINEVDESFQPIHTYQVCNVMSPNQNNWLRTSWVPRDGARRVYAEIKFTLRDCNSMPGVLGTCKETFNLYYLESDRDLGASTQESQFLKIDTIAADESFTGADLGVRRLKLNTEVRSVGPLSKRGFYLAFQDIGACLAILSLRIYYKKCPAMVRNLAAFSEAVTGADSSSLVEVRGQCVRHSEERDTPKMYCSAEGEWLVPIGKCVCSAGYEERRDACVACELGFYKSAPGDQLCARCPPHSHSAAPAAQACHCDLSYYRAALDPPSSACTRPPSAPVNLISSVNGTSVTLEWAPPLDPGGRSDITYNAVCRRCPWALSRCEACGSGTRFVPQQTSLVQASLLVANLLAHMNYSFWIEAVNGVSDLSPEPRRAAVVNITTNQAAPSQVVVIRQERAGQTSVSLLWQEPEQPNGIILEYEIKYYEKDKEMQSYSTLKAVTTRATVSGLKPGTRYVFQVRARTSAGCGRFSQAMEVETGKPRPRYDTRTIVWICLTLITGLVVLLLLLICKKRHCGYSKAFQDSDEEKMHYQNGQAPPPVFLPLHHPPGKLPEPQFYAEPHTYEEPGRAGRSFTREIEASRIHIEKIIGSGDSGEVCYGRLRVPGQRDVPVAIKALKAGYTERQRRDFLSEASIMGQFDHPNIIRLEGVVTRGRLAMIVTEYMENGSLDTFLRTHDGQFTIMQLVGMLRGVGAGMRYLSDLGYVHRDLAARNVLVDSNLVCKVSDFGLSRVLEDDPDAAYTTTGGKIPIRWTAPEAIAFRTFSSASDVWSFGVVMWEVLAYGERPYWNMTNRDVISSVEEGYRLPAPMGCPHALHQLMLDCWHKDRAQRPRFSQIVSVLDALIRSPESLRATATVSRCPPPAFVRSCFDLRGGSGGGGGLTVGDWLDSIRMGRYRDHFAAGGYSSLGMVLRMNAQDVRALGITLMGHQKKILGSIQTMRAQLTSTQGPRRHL

[9] = target: T2, Ephrin type-A receptor 8 (Homo sapiens); details: at 10 µM
[10] = target: T3, Ephrin type-B receptor 1 (Homo sapiens) (UniProt P54762); details: at 1 µM
T3 sequence (whole entry): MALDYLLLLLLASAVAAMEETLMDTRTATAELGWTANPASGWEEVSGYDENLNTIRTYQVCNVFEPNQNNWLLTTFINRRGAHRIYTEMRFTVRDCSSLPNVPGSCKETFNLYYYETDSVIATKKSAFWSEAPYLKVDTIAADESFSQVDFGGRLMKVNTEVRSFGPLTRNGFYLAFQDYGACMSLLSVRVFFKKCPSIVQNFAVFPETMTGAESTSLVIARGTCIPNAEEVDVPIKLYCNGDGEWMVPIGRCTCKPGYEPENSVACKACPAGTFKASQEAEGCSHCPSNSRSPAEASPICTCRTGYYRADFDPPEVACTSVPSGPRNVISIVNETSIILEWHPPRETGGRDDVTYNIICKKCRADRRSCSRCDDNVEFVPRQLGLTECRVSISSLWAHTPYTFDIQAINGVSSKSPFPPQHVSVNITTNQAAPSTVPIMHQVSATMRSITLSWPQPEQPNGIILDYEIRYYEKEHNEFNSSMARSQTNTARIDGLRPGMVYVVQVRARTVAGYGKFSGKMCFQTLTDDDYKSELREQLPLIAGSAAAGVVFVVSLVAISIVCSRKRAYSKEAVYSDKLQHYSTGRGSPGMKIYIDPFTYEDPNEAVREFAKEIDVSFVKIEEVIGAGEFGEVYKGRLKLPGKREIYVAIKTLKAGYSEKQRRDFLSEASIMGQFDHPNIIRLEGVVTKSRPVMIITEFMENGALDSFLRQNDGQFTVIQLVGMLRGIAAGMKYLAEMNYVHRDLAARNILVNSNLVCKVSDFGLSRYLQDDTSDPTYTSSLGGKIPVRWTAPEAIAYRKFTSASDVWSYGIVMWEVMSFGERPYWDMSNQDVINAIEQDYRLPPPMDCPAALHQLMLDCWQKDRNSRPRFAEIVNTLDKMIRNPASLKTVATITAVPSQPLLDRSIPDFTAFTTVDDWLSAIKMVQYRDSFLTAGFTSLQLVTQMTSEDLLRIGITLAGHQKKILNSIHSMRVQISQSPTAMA

Ephrin type-A receptor 7 (Homo sapiens), sequence (Q15375 28-998 limits assumed): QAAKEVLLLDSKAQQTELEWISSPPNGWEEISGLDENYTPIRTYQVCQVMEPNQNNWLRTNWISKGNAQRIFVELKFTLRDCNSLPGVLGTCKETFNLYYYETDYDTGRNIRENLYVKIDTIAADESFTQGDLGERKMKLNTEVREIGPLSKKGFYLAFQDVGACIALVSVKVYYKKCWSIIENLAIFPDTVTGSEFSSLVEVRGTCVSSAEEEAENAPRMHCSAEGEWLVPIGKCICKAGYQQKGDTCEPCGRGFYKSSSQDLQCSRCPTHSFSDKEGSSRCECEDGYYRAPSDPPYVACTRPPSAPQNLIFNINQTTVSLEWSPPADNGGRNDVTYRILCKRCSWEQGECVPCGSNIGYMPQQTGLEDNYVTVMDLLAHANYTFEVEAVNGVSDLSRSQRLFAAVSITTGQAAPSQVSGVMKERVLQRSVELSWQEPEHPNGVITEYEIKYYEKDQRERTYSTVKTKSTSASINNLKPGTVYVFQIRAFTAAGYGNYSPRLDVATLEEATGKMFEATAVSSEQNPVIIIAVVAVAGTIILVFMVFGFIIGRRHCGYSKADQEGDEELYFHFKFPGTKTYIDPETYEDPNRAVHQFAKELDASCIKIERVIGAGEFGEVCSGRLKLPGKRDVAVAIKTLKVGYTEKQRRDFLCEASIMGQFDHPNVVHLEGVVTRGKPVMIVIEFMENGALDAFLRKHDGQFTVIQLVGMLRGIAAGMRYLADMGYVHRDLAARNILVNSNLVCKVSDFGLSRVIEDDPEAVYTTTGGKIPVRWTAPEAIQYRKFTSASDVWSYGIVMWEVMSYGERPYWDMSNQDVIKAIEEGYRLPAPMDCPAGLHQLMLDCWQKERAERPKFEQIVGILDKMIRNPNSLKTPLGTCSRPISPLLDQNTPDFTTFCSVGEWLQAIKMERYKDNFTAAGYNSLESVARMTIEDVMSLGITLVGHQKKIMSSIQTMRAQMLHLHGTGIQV
Ephrin type-A receptor 5 (Homo sapiens), sequence (P54756 whole entry): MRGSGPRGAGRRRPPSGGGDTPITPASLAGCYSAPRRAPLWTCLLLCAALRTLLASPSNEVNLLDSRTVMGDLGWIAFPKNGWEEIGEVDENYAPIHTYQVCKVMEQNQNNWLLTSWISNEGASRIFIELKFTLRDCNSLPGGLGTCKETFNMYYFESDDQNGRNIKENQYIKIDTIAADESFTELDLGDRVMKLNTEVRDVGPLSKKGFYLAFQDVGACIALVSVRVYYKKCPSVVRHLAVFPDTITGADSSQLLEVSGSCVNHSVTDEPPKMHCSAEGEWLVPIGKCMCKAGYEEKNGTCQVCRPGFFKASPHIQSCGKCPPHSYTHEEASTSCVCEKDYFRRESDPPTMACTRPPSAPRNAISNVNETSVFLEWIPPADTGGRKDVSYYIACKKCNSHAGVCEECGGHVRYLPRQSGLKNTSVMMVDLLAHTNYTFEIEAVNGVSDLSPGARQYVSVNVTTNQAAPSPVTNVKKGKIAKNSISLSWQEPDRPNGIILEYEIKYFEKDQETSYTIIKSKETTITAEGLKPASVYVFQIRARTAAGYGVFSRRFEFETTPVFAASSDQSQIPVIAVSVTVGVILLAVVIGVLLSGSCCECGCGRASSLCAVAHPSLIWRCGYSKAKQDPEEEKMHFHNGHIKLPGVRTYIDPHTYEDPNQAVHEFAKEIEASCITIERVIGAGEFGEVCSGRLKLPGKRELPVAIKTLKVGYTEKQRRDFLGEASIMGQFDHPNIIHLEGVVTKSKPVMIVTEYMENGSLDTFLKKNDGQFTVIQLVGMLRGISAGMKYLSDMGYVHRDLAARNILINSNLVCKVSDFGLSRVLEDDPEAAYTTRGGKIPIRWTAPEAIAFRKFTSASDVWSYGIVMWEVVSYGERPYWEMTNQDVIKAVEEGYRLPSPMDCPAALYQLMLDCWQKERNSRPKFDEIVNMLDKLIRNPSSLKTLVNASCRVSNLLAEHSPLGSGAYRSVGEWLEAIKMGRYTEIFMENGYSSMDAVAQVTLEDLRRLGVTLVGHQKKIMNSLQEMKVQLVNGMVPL
Ephrin type-A receptor 4 (Homo sapiens), sequence (P54764 whole entry): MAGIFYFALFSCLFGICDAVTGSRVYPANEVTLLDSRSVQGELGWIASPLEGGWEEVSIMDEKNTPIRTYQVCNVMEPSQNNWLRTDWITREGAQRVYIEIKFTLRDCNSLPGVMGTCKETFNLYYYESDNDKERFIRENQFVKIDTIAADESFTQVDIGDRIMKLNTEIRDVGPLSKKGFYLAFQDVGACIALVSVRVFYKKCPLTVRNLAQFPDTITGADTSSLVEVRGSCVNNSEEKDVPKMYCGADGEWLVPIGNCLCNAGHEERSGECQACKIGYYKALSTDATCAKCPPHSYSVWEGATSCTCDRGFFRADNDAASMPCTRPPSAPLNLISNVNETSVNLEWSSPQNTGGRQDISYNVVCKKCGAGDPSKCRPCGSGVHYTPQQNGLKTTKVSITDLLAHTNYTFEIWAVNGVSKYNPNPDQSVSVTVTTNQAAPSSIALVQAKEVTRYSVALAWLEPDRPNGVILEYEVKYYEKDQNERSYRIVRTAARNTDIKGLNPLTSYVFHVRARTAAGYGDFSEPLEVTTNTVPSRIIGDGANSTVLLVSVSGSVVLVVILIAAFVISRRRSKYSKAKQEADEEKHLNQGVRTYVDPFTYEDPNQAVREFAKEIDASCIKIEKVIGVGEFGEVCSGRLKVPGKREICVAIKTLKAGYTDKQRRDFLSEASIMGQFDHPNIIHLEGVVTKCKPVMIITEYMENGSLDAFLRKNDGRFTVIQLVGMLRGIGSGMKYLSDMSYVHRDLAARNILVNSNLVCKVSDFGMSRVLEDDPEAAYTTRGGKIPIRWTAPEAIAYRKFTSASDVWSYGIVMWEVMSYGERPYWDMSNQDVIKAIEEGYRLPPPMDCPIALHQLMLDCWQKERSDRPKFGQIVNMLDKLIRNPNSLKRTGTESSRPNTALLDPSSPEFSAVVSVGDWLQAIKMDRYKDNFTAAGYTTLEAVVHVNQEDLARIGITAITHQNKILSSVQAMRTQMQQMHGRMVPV

## Nc1ncnc2c1c(-c1ccc(Oc3ccccc3)cc1)cn2C1CCCC1
[1]
  residual activity: 48%
[2]
  residual activity: 112%
[3]
  residual activity: 79%
[4]
  residual activity: 83%
[5]
  residual activity: 38%
[6]
  residual activity: 94%
[7]
  residual activity: 66%
[8]
  residual activity: 84%
[9]
  residual activity: 27%
[10]
  residual activity: 90%
